Shiga toxin inh: A qHTS for Small Molecule Inhibitors of Shiga Toxin; inhibition, % at 38.7 µM; Vero cells, Shiga toxin protein synthesis inhibition reporter; AID 2315, 2010; 290,000 compounds, 9.2% hits; in the data active means inhibition mostly above about 28%, no sharp cut-off; inactive means mostly below about 43%; further: 0% is about no effect
LmPK inh: qHTS Assay for Inhibitors of Leishmania Mexicana Pyruvate Kinase (LmPK) | Potency, µM (series often up to 57.5 µM), for inactives: at the top dose activity change, negative = inhibition, actives largely listed as inhibitors | purified LmPK, Kinase-Glo ATP luminescence, 1 h | 290,000 compounds, 0.37% hits; further: potency means the concentration at half of the fitted maximal effect; on the % scale 0 is the no-effect control and ±100 the full control effect
Target sequence (Q27686 whole entry, looked up): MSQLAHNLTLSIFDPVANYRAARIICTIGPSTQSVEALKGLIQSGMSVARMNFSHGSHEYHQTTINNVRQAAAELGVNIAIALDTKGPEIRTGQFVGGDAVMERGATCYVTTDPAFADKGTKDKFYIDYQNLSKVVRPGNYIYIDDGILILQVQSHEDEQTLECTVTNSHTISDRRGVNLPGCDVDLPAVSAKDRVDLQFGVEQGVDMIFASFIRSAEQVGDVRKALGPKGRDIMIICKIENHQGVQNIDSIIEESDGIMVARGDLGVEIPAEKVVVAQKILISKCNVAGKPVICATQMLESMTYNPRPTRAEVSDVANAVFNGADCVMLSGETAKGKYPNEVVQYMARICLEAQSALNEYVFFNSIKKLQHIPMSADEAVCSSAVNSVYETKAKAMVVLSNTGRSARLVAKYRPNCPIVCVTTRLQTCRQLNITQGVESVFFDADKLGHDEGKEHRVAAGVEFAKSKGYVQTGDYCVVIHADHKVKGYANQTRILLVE
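Pyruvate kinase activity monitored as ATP production (luciferase luminescence). Conditions: 0.1 nM enzyme, 0.5 mM PEP, 0.1 mM ADP, 1 h, RT; normalized against uninhibited and no-enzyme wells.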
Pf growth 96h: Primary qHTS for delayed death inhibitors of the malarial parasite plastid, 96 hour incubation; P. falciparum luciferase reporter growth, 96 h; AID 504834, 2011; 320,000 compounds, 6.9% hits; Potency, µM (highest dose often 28.7 µM), inactives show at the top dose activity change, negative = inhibition, actives largely listed as inhibitors; further: potency means the concentration at half of the fitted maximal effect; on the % scale 0 is the no-effect control and ±100 the full control effect
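Parasite growth measured via integrated firefly luciferase reporter in P. falciparum. Infected erythrocytes at 2% hematocrit, 0.05% parasitemia final were treated 96 hours at 37 C under 5% CO2, and luminescence was read.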
Pf growth 48h: Primary qHTS for delayed death inhibitors of the malarial parasite plastid, 48 hour incubation; P. falciparum luciferase growth in erythrocytes, 48 h; Potency, µM (titrated, usually from 28.7 µM), without a hit: at the highest dose activity change, negative = inhibition, usual class: inhibitors; 310,000 compounds, 5.9% hits; further: potency means the concentration at half of the fitted maximal effect; on the % scale 0 is the no-effect control and ±100 the full control effect
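Parasite viability was followed by luminescence of a genomically integrated firefly luciferase. Cultures held 0.1% parasitemia at 2% hematocrit (final), incubated under 5% CO2 at 37 C.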
CHX counter: Cycloheximide Counterscreen for Small Molecule Inhibitors of Shiga Toxin | max response, % | 300,000 compounds, 12% hits | cell reporter, cycloheximide protein synthesis inhibition counterscreen | AID 2314, 2010; in the data active means max response mostly above about 13%, no sharp cut-off; inactive means mostly below about 14%; further: read at 38.3 µM for the half of the compounds with a filed dose; 0% is about no effect
Numbers without * were called inactive; ? = inconclusive; . = no result given. Compounds with a hit are over-represented: about 22% of the library has one in this group of screens. Unless noted, the call rests on the fitted dose curve; in most records, active means well fitted inhibition curve with a large enough effect; inconclusive means small, poorly fitted or top-dose-only effect, or another doubt; inactive means no such curve, though single readings can be large or run the other way.

SMILES	Shiga toxin inh	LmPK inh	Pf growth 96h	Pf growth 48h	CHX counter
Cc1cc2c(s1)c1cnn(Cc3cccc(Cl)c3)c(=O)c1n2C	-5	.	.	.	-1
COc1ccc(S(=O)(=O)Nc2ccc(N3CCOCC3)cc2)cc1	10	-2%	16%	.	5
O=C(CN1C(=O)NC2(CCCC2)C1=O)OCCOc1ccc(Br)cc1	.	.	36%	40%	.
CCOc1cc(NC(=O)C2CC2)c(OCC)cc1NC(=O)c1ccccn1	-2	12%	.	15µM*	-1
NC(=O)C1O[C@@H](O)[C@H](O)[C@@H](O)[C@H]1O (stereo partly drawn)	-6	.	.	.	-6
CCC(C)NC(=O)CCC(=O)Nc1ccc2nc(N3CC(C)CC(C)C3)cc(C)c2c1 (stereo not drawn)	21	2%	5.9µM*	9.3µM*	13
O=C1CC2C(CC(OC(=O)c3ccc(-c4ccccc4)cc3)C2CO)O1 (stereo not drawn)	49*	5%	.	132%	30*
CCOC(=O)C1=NN(C(=O)Nc2ccc(OC)cc2)C2C(=O)N(c3cccc(C(F)(F)F)c3)C(=O)C12 (stereo not drawn)	-5	9%	6%	-3%	0
O=C(NCCCNc1ccc([N+](=O)[O-])cc1)C(F)(F)F	28	6%	217%	-30%	25
O=C(Nc1nccs1)c1c(O)c2c([nH]c1=O)CCCC2	25	3%	166%	50%	13*
O=C(COC(=O)Cc1ccc(-c2ccccc2)cc1)NCc1ccccc1	29	4%	23%	12%	5
COc1ccc(C2(CNC(=O)c3cccc([N+](=O)[O-])c3)CCOCC2)cc1OC	-10	-6%	162%	0%	-2
O=c1c(Br)c(N2CCOCC2)cnn1-c1ccccc1	92*	3%	4%	260%	18*
O=C(OC1CCOC1=O)c1cc(S(=O)(=O)N2CCOCC2)c(Cl)cc1Cl (stereo not drawn)	.	.	-25%	-20%	.
CC(C)Nc1nnc(SCC(=O)c2c(N)n(Cc3ccccc3)c(=O)n(C)c2=O)s1	17	-6%	9.3µM*	?	1
O=C(Nc1ccc2nc3n(c(=O)c2c1)CCCCC3)c1cc([N+](=O)[O-])ccc1F	32*	-1%	?	4%	37*
O=C(Nc1nc2ccc(Cl)cc2s1)c1ccc(Br)o1	87*	-6%	128%	103%	34*
Cc1noc(C)c1C(=O)Nc1cccnc1	-10	-3%	.	14%	-1
CCc1cccc(NC(=O)c2ccc(Br)o2)c1	105*	-5%	14%	16%	23*
OC(COc1ccc(Cl)cc1)CN1CCC(Cc2ccccc2)CC1 (stereo not drawn)	14	-8%	?	-14%	-9
NC(=O)c1ccc(NC(=O)COC(=O)CCN=C2NS(=O)(=O)c3ccccc32)cc1	.	.	-20%	-5%	.
O=C(Nc1ccc(-c2ccccc2)cc1)c1ccccc1	.	4%	?	31%	-3
Cc1sc(NC(=O)c2ccco2)c(CN2CCCCC2)c1C	6	-2%	?	?	5
COc1ccc(/C(C)=N\NC(=O)c2ccc3c(c2)OCO3)cc1OC	49	0%	107%	15%	39*
